According to PubChem BioAssay AID488839 (Broad Institute, 2010):
About 35 (0.01%) of roughly 330,000 compounds were called active.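 Rule for the calls: active = highest replicate inhibition of at least 50% and at least 75% of replicates reaching 50%; inconclusive = only one of the two criteria met; inactive = both criteria failed.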 Not all results are given here.

molecular target: Cyclin-dependent kinase 5 (Homo sapiens) + Cyclin-dependent kinase 5 activator 1 (Homo sapiens) (UniProt Q00535+Q15078); experiment: inhibitors of human CDK5/p35 kinase, primary screen, biochemical, single concentration (AID 488839); conditions: Recombinant CDK5/p35, ADP-Glo luminescence, 60 min; at 10 µM; stronger effect = higher value;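 note: plate controls were DMSO neutral control for no effect and GW8510 at 10 µM for full effect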
Sequence (Q00535 whole entry, looked up): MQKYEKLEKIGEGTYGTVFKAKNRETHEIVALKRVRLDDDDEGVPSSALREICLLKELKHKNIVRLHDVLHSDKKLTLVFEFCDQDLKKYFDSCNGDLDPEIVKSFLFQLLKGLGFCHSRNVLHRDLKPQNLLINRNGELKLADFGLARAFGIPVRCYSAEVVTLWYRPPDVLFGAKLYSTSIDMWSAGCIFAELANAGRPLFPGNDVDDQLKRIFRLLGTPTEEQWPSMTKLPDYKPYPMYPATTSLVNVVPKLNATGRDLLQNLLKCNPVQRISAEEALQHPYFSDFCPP
Sequence (Q15078 whole entry, looked up): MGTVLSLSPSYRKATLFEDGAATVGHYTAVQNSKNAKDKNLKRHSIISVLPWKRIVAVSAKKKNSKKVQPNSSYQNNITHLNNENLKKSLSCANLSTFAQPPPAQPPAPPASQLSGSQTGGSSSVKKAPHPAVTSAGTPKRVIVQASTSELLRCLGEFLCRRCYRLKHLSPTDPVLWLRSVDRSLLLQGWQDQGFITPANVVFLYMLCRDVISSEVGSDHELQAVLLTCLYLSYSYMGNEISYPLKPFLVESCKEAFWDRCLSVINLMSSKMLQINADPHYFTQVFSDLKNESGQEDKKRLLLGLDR

inhibition, inactive:
CON(C)S(=O)(=O)c1ccc2c(c1)NC(=O)C1CCCN21 (stereo not given) -2.05%
Cc1ccc(OCCCCc2c(C)n[nH]c2C)cc1 0.0918%
COC(=O)c1cc(S(=O)(=O)Nc2ccc(C)c(F)c2)c[nH]1 1.29%
O=c1cc(Cl)c2ccccc2n1-c1ccccc1 -0.318%
COc1ccc(C(=O)N2CCN(c3ccc(C(C)=O)cc3F)CC2)cc1S(=O)(=O)NC1CC1 0.384%
COc1ccc(C(C)NC(=S)NC2CCCCC2)cc1OC (stereo not given) -2.83%
CCOc1ccccc1NC(=O)COc1ccc(S(=O)(=O)N2CCCC2)cc1 -0.338%
COc1ccc(CCNC(=O)CCc2cn(C)c3ccccc23)c(OC)c1 1.21%
COc1ccc(-c2nc(CN3CCN(c4ncccn4)CC3)c(C)o2)cc1C 0.124%
COc1ccc(S(=O)(=O)N(CCCN2CCCC2=O)Cc2cc3c(C)ccc(C)c3[nH]c2=O)cc1 -2.49%
CCCCN(CC(=O)Nc1cccc(S(=O)(=O)N2CCCC2)c1)Cc1nc2ccccc2c(=O)[nH]1 0.255%
C=CCn1c(-c2ccccc2OCC)n[nH]c1=S -0.312%
Cc1ccc(NC2CCCN(C(=O)CCc3cn[nH]c3)C2)cc1C (stereo not given) 0.302%
CCCNC(=O)NCc1ccc(N2CCCC2=O)cc1 -1.59%
Cc1nn(-c2ccccc2)c(CC(C)(C)C(=O)O)c1C(=O)O 0.362%
O=C1c2ccccc2C(O)N1Cc1ccccc1Cl (stereo not given) -1.45%
Cc1cccc(-n2c(SCC(=O)Nc3cccc(S(=O)(=O)NC4=NCCCCC4)c3)nc3ccccc3c2=O)c1C 0.0416%
CN(C(=O)CC1C(=O)NCCN1Cc1ccc2ccccc2c1)C1CCOCC1 (stereo not given) 0.878%
COc1ccc(C(C)NC(=O)C2CCCC2)cc1 (stereo not given) -1.29%
O=C(NCCc1nnc2ccc(SCC(=O)N3CCOCC3)nn12)c1ccccc1 -3.67%
CCOC(=O)c1cnc2ccc(F)cc2c1Nc1ccc2c(c1)OCCO2 -0.0856%
Cc1ccc(NS(=O)(=O)c2c(C)[nH]c(=O)[nH]c2=O)cc1C -1.59%
CC1CCCCC1NCC(=O)Nc1ccccc1C(=O)Nc1ccccc1 (stereo not given) -1.88%
COCCn1c(SC(C)C(=O)NC2CC2)nnc1-c1cccc(C)c1 (stereo not given) -7.75%
COCC(C)n1c(C)cc(C(=O)COc2ccc(C)nc2[N+](=O)[O-])c1C (stereo not given) 1.15%
Cc1nnc(SC(C(=O)c2ccccc2)c2ccccc2)[nH]c1=O (stereo not given) 0.641%
COc1cccc(CN2C(=O)CCC2(C)C(=O)NC2CCCCCC2)c1 (stereo not given) 1.09%
COc1cccc2c1OCC(C(=O)NCc1ccc(Cl)cc1Cl)=C2 -2.22%
COc1ccc(CCNC(=O)CCC(=O)NC2CCCCC2)cc1OC 1.39%
CC(=O)Nc1ccc(NC(=O)C(C)OC(=O)C2CC(=O)N(CCc3ccccc3)C2)cc1 (stereo not given) -2.5%
CC1(C)CC(=O)C(C2=NC(C)(C)Cc3ccccc32)=C(O)C1 0.357%
COc1ccc(-n2nc3c(c2NC(=O)c2ccc(N4C(=O)CCC4=O)cc2)CSC3)cc1 2.36%
Brc1ccc(-c2n(-c3ccccn3)c3ccccc3[n+]2-c2ccccn2)cc1 3.32%
C=CCNC(=S)NNc1ncnc2sc3c(c12)CC(C)(C)OC3 -1.36%
Cc1ccc(S(=O)(=O)N2C3C=CC(C3)C2C(=O)O)cc1 (stereo not given) -7.35%
O=C(Cn1cnc2c(OCc3ccccc3)ncnc21)NCCCn1ccnc1 1.18%
CC(C)c1ccc(Nc2nnc(SCC(=O)c3nnc(-c4ccccc4)o3)s2)cc1 1.49%
Cc1cc(C(C)(C)C)cc(S(=O)(=O)Nc2ccc(C(=O)O)cc2)c1C 0.418%
Cc1ccc(SCC2=NNC(=O)C2)cc1 0.0205%
CC(C)C(NC(=O)c1c(F)cccc1F)C(=O)NCc1ccncc1 (stereo not given) -1.58%
Cc1ccc(N(C(=O)c2ccc(S(=O)(=O)N(C)C)cc2)C2C=CS(=O)(=O)C2)cc1 (stereo not given) 1.14%
COc1ccc(Cl)cc1NC(=O)CN(C)Cc1ccc(OC)c(OC)c1 -3.62%
CCOC(=O)N1CCC(NC(=O)Cn2cc3c(n2)CCCCC3)CC1 3.25%
CCCc1nc2oc3c(=O)[nH]cnc3c2c2c1COC(C)(C)C2 -0.359%
CCOC(=O)c1c(NC(C)=O)sc2c(O)c(Br)ccc12 -0.579%
Cc1ccc(C)c(NC(=O)COC(=O)CSc2ccccc2)c1 -0.511%
CCc1cc2c(=O)c(-c3nc4ccccc4n3C)c(CCCC(=O)O)oc2cc1OC(=O)C(C)(C)C -1.94%
O=C(CN1CCOCC1)Nc1c2c(nc3c1CCC3)CCC2 -2.33%
O=C(COC(=O)CNC(=O)C1CCCCC1)NCc1ccccc1 1.54%
CCCCc1nc(SCC(=O)Nc2nnc(C(C)C)s2)n[nH]1 -0.0356%
